Screening data (PubChem BioAssay)
This is a sample that favours compounds with a hit; in the whole collection about 9.3% have one here.
Sm TGR inh: qHTS Assay for the Inhibitors of Schistosoma Mansoni Peroxiredoxins; Schistosoma mansoni thioredoxin glutathione reductase (TGR), Q962Y6; Potency, µM (series often up to 114 µM), most hits filed as inhibitors; purified TGR, DTNB reduction, TNB absorbance 405 nm; AID 485364, 2010; 3% of 360,000 active; note: nearly all actives have a fitted effect of over 60% in size
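TGR 20 nM + NADPH 100 uM (dispensed conc.), cpd preinc 15 min RT; start with NADPH (500 uM addition) then DTNB (15 mM addition). Kinetic TNB absorbance, 405 nm filter. Four-parameter Hill fit across titration.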
HCV inhibitor: qHTS Assay for Inhibitors of Hepatitis C Virus (HCV); Huh7.5.1 HCVcc-Cre infection, luciferase reporter, 44 h; Potency, µM (top dose mostly 41.8 µM), usual class: inhibitors; 3.4% of 340,000 active
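Infectious HCV cell culture screen: compound-treated cells (1,000/well, pre-plated 4 h) are infected with HCVcc-Cre at roughly 0.5 moi and grown 44 h. Infection is quantified by luciferase signal after 15 min substrate incubation at room temperature.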
Vaccinia Venus: qHTS for Stage-Specific Inhibitors of Vaccinia Orthopoxvirus: Venus Reporter Primary qHTS | Vaccinia virus Venus reporter expression, fluorescence | Potency, µM (doses to about 36.5 µM), actives largely listed as inhibitors | 0.46% of 330,000 active | AID 720580, 2013; calls by dose curve; tested in A549 cells; note: nearly all actives have a fitted effect of over 30% in size
HCMV inh: qHTS Assay for inhibitors of the human cytomegalovirus (HCMV); HFF cells, HCMV-luciferase reporter, 72 h; stronger effect = lower value; activity change, negative = inhibition, % at 57.5 µM; 4.5% of 410,000 active; AID 1259415, 2018; in the data active = activity change below about -60%; inconclusive = no clear call, values can overlap the other calls; inactive = above about -39%
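Two-dose cell screen: HFF monolayers treated with compounds and infected with luciferase-expressing HCMV at 1 PFU/cell, 72 h at 37C, then lysed for luciferase measurement.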
Vaccinia mCherry: qHTS for Stage-Specific Inhibitors of Vaccinia Orthopoxvirus: mCherry Reporter Primary qHTS; Vaccinia virus mCherry reporter infection, fluorescence; Potency, µM (top dose mostly 36.5 µM), hits mostly inhibitors; 0.63% of 310,000 active; calls by dose curve; tested in A549 cells; note: nearly all actives have a fitted effect of over 35% in size
FMDV inh: High Throughput Screening for Foot and Mouth Disease Virus Antivirals; FMDV antiviral cell-based qHTS; Potency, µM (titrated, usually from 57.9 µM), actives largely listed as inhibitors; 1.2% of 410,000 active; AID 1159524, 2015; calls by dose curve; tested in HEK293T cells; note: read-out not given here; nearly all actives have a fitted effect of over 45% in size
A number is an active result; - = inactive; ? = inconclusive; . = no result shown; [ ] = remark or other dose. Unless noted, calls come from the whole dose curve; as a rule, active = well fitted curve in the direction sought with a large enough effect; inconclusive = small, poorly fitted or top-dose-only effect, or another doubt; inactive = no such curve, though single readings can be large; an effect the other way counts as inactive or inconclusive.

SMILES | Sm TGR inh | HCV inhibitor | Vaccinia Venus | HCMV inh | Vaccinia mCherry | FMDV inh
CC1C(=O)OC(c2ccc(Cl)cc2)C(C)(C)C1=O (configuration not stated) | - | - | - | - | - | -
Oc1cccc(CN2CCN(c3ncc(Cc4ccccc4)cn3)CC2)c1 | . | . | - | - | - | -
Oc1ccc2ccccc2c1CNc1ccc(Br)cn1 | - | ? | . | - | . | -
CC(=O)N1CCOc2ccc(S(=O)(=O)NC[C@H]3O[C@@H](n4ccc(=O)[nH]c4=O)[C@H](O)[C@@H]3O)cc21 | . | - | - | - | - | -
Cc1ccc(C(=O)Nc2sc3c(c2C(=O)O)CCCCC3)o1 | - | - | ? | - | ? | -
CN1CCN(c2ccc(-c3cccc(NC(=O)COc4ccc(Cl)cc4Cl)c3)nn2)CC1 | - | 11.2µM | - | - | - | ?
O=C1Cc2cc(NS(=O)(=O)c3ccc(Cl)cc3)cc3c2N1CCC3 | - | - | - | - | - | -
COc1ccc(C(=O)N2CCC(c3noc4ccccc34)CC2)cc1OC | . | . | . | -65 | . | .
CC(=O)c1c(C)[nH]c(C(=O)OCC(=O)Nc2ccccc2Cl)c1C | - | ? | - | - | ? | 18µM
Cc1ccc2nc(Nc3ccc(C)c(C)c3)c3nncn3c2c1 | - | 22.4µM | . | - | . | -
O=C1C=CC(O)(c2cc(=O)c3c(O)cc(O)cc3o2)C=C1 | 35µM | ? | ? | -96 | 11µM | 18µM
Cc1ccc(-c2nn(-c3cccc(F)c3)cc2CN2CCN(c3ccccn3)CC2)o1 | ? | ? | . | - | . | -
Ic1cncc(OC[C@@H]2CCN2)c1 | . | . | . | . | . | -
CCCOc1ncnc2c1[nH]c1ccccc12 | - | ? | . | -85 | . | ?
CN1CCN(CCCNC(=O)Cn2c(-c3cccs3)cc3cc(Cl)ccc32)CC1 | - | . | - | -69 | - | -
CC(=O)Nc1ccc(S(=O)(=O)NNC(=O)COc2ccc(Cl)cc2Cl)cc1 | - | - | - | - | - | -
CCc1c(C)nc(N)nc1N1N=C1SCC#N | - | - | . | - | . | -
O=C(CCS(=O)(=O)c1ccccc1)Nc1nc(-c2cccs2)cs1 | ? | -[8.37 µM] | 3.98µM | - | ? | -
Cc1ccc(C(=O)NCC(=O)Nc2ccncc2)cc1 | - | - | . | - | . | -
Cc1ccc(CCC(=O)Nc2cc(Cl)ccc2Cl)o1 | - | - | - | -97 | - | -
CC(C)NS(=O)(=O)c1ccc2c(c1)oc(=O)n2C | 89µM | ? | - | - | - | -
Cc1cccc(NC(=O)c2ccc(S(=O)(=O)N3CCCCC3)cc2)n1 | - | - | - | - | - | -
COc1cc(-c2nnc(NC(=O)c3ccc(S(=O)(=O)N4CCOCC4)cc3)o2)cc(OC)c1OC | - | . | . | - | . | .
Cc1nnc(SCc2nc3ccccc3c(=O)n2-c2ccccc2Cl)n1N | 56µM | - | - | - | - | .
O=C1N(c2ccccc2)C[C@@H]2C[C@@H](c3cc4ccccc4o3)N3CCC[C@@]123 | - | ? | ? | -99 | 0.89µM | -
SMILES | Sm TGR inh | HCV inhibitor | Vaccinia Venus | HCMV inh | Vaccinia mCherry | FMDV inh
COc1ccccc1NC(=O)c1cc2c(-c3ccccc3)nn(-c3ccccc3)c2s1 | - | . | - | -61.3 | - | -
CCSc1ncccc1C(=O)N[C@@H](CCSC)C(=O)OC | - | - | - | - | - | -
c1ccc(Nc2nc3ccccc3n3nnnc23)cc1 | - | - | - | - | - | -
CCCCN(CC)C(=O)CSc1cc(=O)n(C)c2ccccc12 | - | ? | . | - | . | -
O=C(Nc1nc2c(s1)COc1ccccc1-2)c1cccs1 | - | - | - | - | - | -
Cc1ccc(S(=O)(=O)c2c(C)nn(-c3ccccc3)c2OC(=O)c2ccco2)cc1 | 35.5µM | - | - | ? | - | -
O=[N+]([O-])c1cc([N+](=O)[O-])c2nonc2c1Nc1ccc(O)cc1 | 31.6µM | - | . | - | . | -
Oc1ccc2ccccc2c1CN1CCCCC1 | . | - | - | - | ? | -
O=C(O)c1ccccc1Nc1ccc([N+](=O)[O-])c2nonc12 | 35.5µM | - | - | . | - | -
CN(Cc1ccccc1)C(=O)c1cccc(NC(=O)c2nsc3ccccc23)c1 | - | . | - | - | - | -
O=C(NCCCN1CCN(c2ccccc2F)CC1)C1CCN(S(=O)(=O)c2cccs2)CC1 | - | - | . | -68 | . | ?
CC(=O)Nc1ccc2c(CSc3nnc(-c4cccnc4)n3-c3ccc(C)cc3C)cc(=O)oc2c1 | - | - | - | - | - | -
COc1ccc(N(Cc2cccs2)C(=O)COc2cccc(C)c2C)cc1 | - | . | - | ? | - | -
CC(C)CCCN1C(N(C)C)=NC[C@@H]1Cc1ccccc1 | - | ? | - | - | - | -
O=c1c2cn[nH]c2[nH]c(=S)n1-c1cccc2ccccc12 | - | - | - | - | - | -
Oc1ccc2ccccc2c1CNc1ccc(Br)cc1 | 0.63µM | 2.5µM | . | - | . | -
CC1SC(=S)N(c2ccc(N(C)C)cc2)C1=O (configuration not stated) | - | ? | - | -71 | 11µM | -
COc1cccc(-n2c(C)c3c(OC)cccc(=O)c3c2C)c1 | 22µM | - | - | - | - | -
O=C(NC1CCCCC1)c1cc(-c2ccccn2)nc2ccccc12 | - | - | - | ? | - | -
CN1CCN(Cc2nc3ccccc3c(=O)n2Cc2nc(-c3ccc4ccccc4c3)cs2)CC1 | - | 11µM | 13µM | -76 | ? | ?
O=C(Nc1nnc(-c2ccccc2)o1)Nc1ccc(F)cc1F | - | - | - | - | - | -
Oc1ccc2ccccc2c1CN1CCCC1 | 2.5µM | - | - | - | - | -
NS(=O)(=O)c1ccc(NC(=O)c2csnn2)cc1 | - | . | - | - | - | -
COc1ccc(N2CCN(C(=O)CN=C3NS(=O)(=O)C(c4ccc(C)cc4)=C3C)CC2)cc1 | - | - | - | -61 | ? | -
COc1ccc(CNC(=O)CCC(=O)n2ncc3cc(C)ccc32)cc1 | - | - | - | - | - | -
CC(C)N1C/C(=C/c2cccnc2)C(=O)/C(=C/c2cccnc2)C1 | ? | ? | - | - | - | 8.9µM
O=C(/C=C/c1ccccc1)Nc1cccc(C(=O)O)c1 | - | - | - | - | - | 10µM
O=C(CCN1CCC2CCC(C2)C1)c1ccccc1 (configuration not stated) | . | - | - | - | - | ?
N#C/C(=C/c1ccc(-c2cc([N+](=O)[O-])ccc2Cl)o1)C(N)=O | ? | - | . | - | . | -
CC(=O)c1cccc(N(CC(=O)Nc2ccc(F)cc2)S(C)(=O)=O)c1 | - | - | - | - | - | -
